ELG1 repair inh – inhibitors of ELG1-dependent DNA repair in HEK293T cells. HEK293T ELG1-luciferase reporter, luminescence, 16 h; DNA damage induced by 5-fluorouridine. AID 504467. 330,000 compounds, 2.3% hits. Potency, µM (highest dose often 46.1 µM), without a hit: top-dose activity change, negative = inhibition, hits mostly inhibitors; further: on the % scale 0 is the no-effect control and ±100 the full control effect; nearly all actives have a fitted effect of over 55% in size
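Reporter activity after DNA damage by 5-fluorouridine is monitored. Compound-treated cells incubate 16 hr at 37 °C, then ONE-Glo is added for 30 min before luminescence reading.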
KB-3-1 cytotox – kills parental KB-3-1 adenocarcinoma cells; 400,000 compounds, 1.4% hits; Potency, µM (titrated, usually from 46.1 µM), most hits filed as cytotoxic; KB-3-1 viability, CellTiter-Glo ATP luminescence, 72 h; further: on the % scale 0 is the no-effect control and ±100 the full control effect; nearly all actives have a fitted effect of over 60% in size
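Luminescent ATP read-out (CellTiter-Glo) measures survival of drug-naive KB-3-1 cells after 72 h compound exposure at 37 °C. Titration series was screened from lowest to highest concentration, with DMSO vehicle plates as background controls.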
SW480 rerep – inducers of DNA re-replication in SW480 colon cancer cells. Potency, µM (highest dose often 46.1 µM), without a hit: at the highest dose re-replication activation, usual class: activators. AID 624297. SW480 DNA re-replication, Hoechst DNA content imaging, 48 h. 340,000 compounds, 1.8% hits; further: % of control where 0% means no effect; nearly all actives have a fitted effect of over 55% in size
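Quantitative HTS format with DMSO vehicle controls; 48 hr drug incubation at 37 C, then 40 min Hoechst staining and scanning imager measurement at 405 nm excitation.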
MCF10A rerep – induces DNA re-replication in MCF 10a normal breast cells; MCF 10A DNA re-replication, Hoechst nuclear intensity, 48 h; Potency, µM (highest dose often 46.1 µM), inactives show at the top dose activity, positive = re-replication, usual class: activators; 350,000 compounds, 2.9% hits; AID 624296; further: % of control where 0% means no effect; nearly all actives have a fitted effect of over 50% in size
KB-V1 MDR tox – kills drug-selected multidrug resistant KB-V1 cells. KB-V1 MDR cells viability, CellTiter-Glo, 72 h. Potency, µM (top dose mostly 46.1 µM), usual class: cytotoxic. 400,000 compounds, 3.4% hits; further: on the % scale 0 is the no-effect control and ±100 the full control effect; nearly all actives have a fitted effect of over 60% in size
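Cells of the MDR subline KB-V1 are plated, dosed with compound at multiple concentrations, and incubated 72 h at 37 degrees C; CellTiter-Glo is then added and luminescence read after 10 min.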
Numbers without * were called inactive; i = inactive; ? = inconclusive; . = no result given; ! = not confirmed by another sample; [ ] = another dose, or the depositor's remark. Rows were chosen to be rich in hits. Some 8.1% of all compounds tested hit in one or more screens of this group. The call rests on the fitted dose curve; in most records, active means well fitted curve in the direction sought with a large enough effect; inconclusive means small, poorly fitted or top-dose-only effect, or another doubt; inactive means no such curve, though single readings can be large; an effect the other way counts as inactive or inconclusive. Potency means the concentration at half of the fitted maximal effect.

SMILES	ELG1 repair inh	KB-3-1 cytotox	SW480 rerep	MCF10A rerep	KB-V1 MDR tox
COc1ccc(-c2ccc(/C=N/N3C(=O)C4C5C=CC(C6CC56)C4C3=O)o2)c([N+](=O)[O-])c1 (configuration not stated)	18µM*	i	2%	15%	i
COc1cc(CN(C(=O)c2ccco2)c2ccc(C)cc2)ccc1O	9%	i	-1%	-5%	13µM*
COc1ccc(CCNC(=O)c2c(O)nc3ccccn3c2=O)cc1OC	.	i	.	.	7.3µM*
COc1ccc(CCN2CCC(CNC(=O)c3cnn(-c4ccccc4)c3C3CCN(C(=O)OC(C)(C)C)CC3)CC2)cc1	.	16µM*	.	.	?
O=C(Nc1cccnc1Cl)c1cnn2c1NC(=C1CC1)C=C2C(F)F	.	i	.	.	i
COc1ccc(S(=O)(=O)N2N=C(C)Oc3ccccc3C2=O)cc1	15%	4.6µM*	4µM*	7.9µM*	3.7µM*
O=C(Cn1nnc(-c2ccccc2)n1)NC1CCS(=O)(=O)C1 (configuration not stated)	9%	i	-2%	1%	i
CC1CCCCC12NC(=O)N(CC(=O)N1CCN(S(=O)(=O)/C=C/c3ccccc3)CC1)C2=O (configuration not stated)	4%	i	4%	0%	i
O=C(Nc1ccccc1-c1ccccc1)C1CCCC1	-5%	7.3µM*	?	13µM*	?
C=C(C)c1cccc(C(C)(C)NC(=O)N2CCC(C)CC2)c1	13%	i	-5%	-4%	18µM*
CC(C)n1nc(C(=O)Nc2ccccc2N2CCOCC2)c2ccccc2c1=O	?	i	-6%	?	3.7µM*
COc1ccccc1-c1nn2c(-c3ccc(C(C)(C)C)cc3)nnc2s1	-2%	.	.	.	.
Cc1ccc(-c2cc(C(=O)Nc3cc(C)on3)c3ccccc3n2)cc1	0%	i	?	12%	i
CCOC(=O)c1[nH]c2ccccc2c1NC(=O)c1ccccc1OCC	.	1.6µM*	.	.	?
COc1ccc(OC)c(-c2csc(NC(=O)Cc3ccccc3)n2)c1	-24%	i	19%	?	?
O=C(C[n+]1ccccc1)Nc1ccccc1Br	-15%	i	-85%	5%	i
OCCNCc1cc(Br)ccc1OCc1ccc(Cl)cc1	-15%	i	14%	10%	9.2µM*
CCCCNC(=S)N(C)/N=C/c1ccc(OCC(=O)Nc2ccc(OC)cc2)c(OC)c1	10µM*	i	?	25%	?
CN(C)Cc1ccccc1-c1cccc2nccn12	.	i	.	.	i
CC(=O)N1CCOc2ccc(S(=O)(=O)NCC3CCC(C(=O)NCCC(C)C)CC3)cc21 (configuration not stated)	?	i	-2%	9%	?
CCOC(=O)C1CCN(C(=O)c2oc3ccc(S(=O)(=O)N4CC(C)CC(C)C4)cc3c2C)CC1 (configuration not stated)	10µM*	?	7%	25%	?
CCN(CC(=O)Nc1cc(OC)ccc1OC)Cc1nc2ccccc2c(=O)[nH]1	?	i	1%	1%	?
O=C(NCCc1ccccc1)C1CCCN(c2cnccn2)C1 (configuration not stated)	8%	i	-17%	-4%	i
COc1ccc(OC)c(CCNC(=O)CS(=O)(=O)Cc2nc(-c3ccccc3C)oc2C)c1	?	?	-3%	6%	6.5µM*
CC(=O)c1ccc(OCCCC(=O)Nc2ccc(C)c(S(=O)(=O)N(C)C)c2)cc1	?	21µM*	32%	4%	23µM*
SMILES	ELG1 repair inh	KB-3-1 cytotox	SW480 rerep	MCF10A rerep	KB-V1 MDR tox
COC(=O)c1sc2ccccc2c1NC(=O)c1ccc(S(=O)(=O)N2CCCCC2)cc1	-15%	i	-1%	2%	i
Cc1ccc(-c2cccc(C(=O)NCc3ccccc3)n2)c2ccccc12	-2%	?	16µM*	?	?
O=C(N/N=C/c1ccc(Br)cc1)c1ccccc1-n1cccc1	-16%	?	13µM*	?	15µM*
Cc1ccc(NC2(c3ccccc3)C(=O)c3ccccc3C2=O)cc1F	.	i	.	.	i
Cc1cc(N2CCCC2)nc(N2C3CCC2CC(O)(c2ccc(F)cc2)C3)n1 (configuration not stated)	-10%	.	.	.	.
CC1=CC(C)(C)n2c(O)c(N=NC(N)=S)c3cc(C)cc1c32	12%	i	16µM*	?	i

Source: PubChem BioAssay
